PABP polyA inh = PABP poly(A) RNA binding inhibitors, primary screen, biochemical, fluorescence polarization, uHTS; inhibition, % at 35 µM; 1% of 290,000 active; AID 2014, 2009;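 also: calls also rest on retests at 20 µM and on dose response follow-up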
eIF4H inh = human eIF4H binding inhibitors, primary screen, translation initiation inhibitor project, biochemical, uHTS, fluorescence polarization; Eukaryotic translation initiation factor 4H (Homo sapiens), Q15056; AID 2012, 2009; 0.94% of 290,000 active; eIF4H fluorescence polarization binding assay; inhibition, % at 35 µM;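 also: calls also rest on retests at 20 µM and on dose response follow-up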
PABP1 MLLE inh = inhibitors of PABP1 MLLE–PAM2 peptide binding, primary screen, biochemical, fluorescence polarization, FITC-PAM2, GST-MLLE. 0.36% of 360,000 active. inhibition, % at 20 µM. Polyadenylate-binding protein 1 (Homo sapiens), P11940; in the data active = inhibition above about 35%, passing the limit was not always enough
eIF4E 4G PPI = eIF4E–eIF4G protein interaction inhibitors, primary screen, biochemical, uHTS, TR-FRET, eIF4GI fragment | Eukaryotic translation initiation factor 4E (Mus musculus) + Eukaryotic translation … | 0.37% of 220,000 active | inhibition, % at 21.7 µM | AID 782, 2007 | TR-FRET eIF4E-eIF4GI(517-606) binding, 2 h;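 active = inhibition above about 30%, limit read from the data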
PERK inhibitor = block of dimerizer-induced PERK translation repression, primary screen, PERK inhibitor project, CHO PERK-DD cells, SEAP luminescence, HTS; Eukaryotic translation initiation factor 2-alpha kinase 3 (Homo sapiens), Q9NZJ5; CHO PERK-DD fusion, SEAP luminescence translation reporter; inhibition, % at 5.6 µM; 0.17% of 220,000 active; AID 1416, 2008;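 active = inhibition above the mean inhibition of all tested compounds plus 3 SD, set separately per screening campaign, cut at about 2.9% in these data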;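 also: PERK kinase domain activated by AP20187 dimerizer at 100 nM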
A number is an active result; 0 = inactive; ? = inconclusive; - = not tested or not shown; + = active, no number. Hits are enriched below; roughly 1.6% of the tested compounds scored in any of these assays. Unless noted, no rule for the calls is given here.

SMILES	PABP polyA inh	eIF4H inh	PABP1 MLLE inh	eIF4E 4G PPI	PERK inhibitor
O=C(/C=C/c1ccco1)NC(=S)NNC(=O)c1ccco1	9.4	0	0	0	0
CCOC(=O)C1CCCN(C(=O)c2cccc(OC(F)(F)F)c2)CC1 (stereo not drawn)	-	-	0	-	-
Cc1ccccc1NC(=O)C1CCCN1S(=O)(=O)c1ccccc1C(F)(F)F (stereo not drawn)	-	-	0	-	-
O=C1NC(=O)N2CCSC2(Cc2ccccc2)N1 (stereo not drawn)	-	-	41	-	-
CS(=O)(=O)N1CCN(C(=O)C(Sc2ccccc2)c2ccccc2)CC1 (stereo not drawn)	0	0	43	0	0
Nc1ccccc1N=c1ssnc1Cl	0	0	0	0	0
Cc1cc(C)n(-c2nnc3n2N=C(c2ccccc2)CS3)n1	0	0	0	42	0
N#Cc1ccc(CN2CCN(C(=O)CNC(=O)Cc3ccccc3)CC2)cc1	-	-	0	-	-
CCCn1c(/C=C/c2ccco2)nc2ccccc21	0	0	0	0	0
Cc1c2cnn(CC(=O)Nc3c(F)c(F)cc(F)c3F)c(=O)c2c(C)n1Cc1ccccc1F	9.6	95	0	32	0
O=C(N/N=C/c1ccncc1)c1cccc(S(=O)(=O)Nc2ccc(Cl)cc2)c1	0	70	0	92	0
O=C(CSc1nc(O)cc(=O)n1-c1ccccc1)Nc1ccc2c3c(cccc13)CC2	69.3	71.3	0	0	0
O=C(/C=C/c1ccco1)NC(=S)Nc1ccc(Cl)cn1	37	0	0	0	0
Cc1cc(C)nc(N/N=C/c2ccccc2OCc2ccc([N+](=O)[O-])cc2)n1	0	0	0	0	0
N#Cc1c2c(c(-c3ccco3)[nH]c1=O)CCCC2	0	0	42	0	0
Cc1nc(NS(=O)(=O)c2ccccc2)sc1NC(=O)OC(C)C	0	0	39	-	0
C/C(=N\NC(=O)c1ccc(C)cc1C)c1ccc2c(c1)Nc1ccccc1S2	0	0	0	0	0
CCCNC(=O)c1nnsc1S(=O)c1ccc(Cl)cc1 (stereo not drawn)	0	0	37	0	0
Cc1cc(C)n2cc(CSc3nnc(SCc4cn5c(C)cc(C)nc5n4)s3)nc2n1	0	0	-	0	0
CC(C)CNC(=O)c1ccc(-c2ccc(F)c(F)c2)c2ccoc12	-	-	0	-	-
COc1cccc(NC(=O)CCCCCn2nnc3ccccc3c2=O)c1	0	0	0	-	-
CCCCC(=O)Nc1cc(C)c(NC(=O)c2ccco2)cn1	0	0	0	-	-
O=C(CN1C(=O)S/C(=C\c2ccc(Cl)cc2)C1=O)NNC(=O)c1ccccc1O	0	0	0	32.6	0
Cc1c(Cl)cccc1NC(=O)CCN1C(=O)NC(C)(C)C1=O	-	-	0	-	-
CC(NC(=O)c1ccccc1F)c1nnc(SCC(=O)NC2=NCCS2)n1C (stereo not drawn)	75	90	0	-	-
SMILES	PABP polyA inh	eIF4H inh	PABP1 MLLE inh	eIF4E 4G PPI	PERK inhibitor
CC1=C(C(=O)N(C)C)CC(CC(=O)NCCN2CCOCC2)C(=O)N1Cc1ccc(F)cc1 (stereo not drawn)	-	-	0	-	-
N#Cc1c(NCCCO)nc(NCc2ccccc2)c2c1CCN(Cc1ccccc1)C2	?	?	0	0	0
COc1ccccc1/C=c1\sc2nc(-c3ccco3)nn2c1=O	62	90	0	0	0
C[C@@H]1CN=C2N(CCNC(=O)CCC3CCCCC3)[C@H](Cc3ccc(O)cc3)CN21	0	0	0	0	0
CC(=O)C1=C(O)C(=O)N(C)C1c1ccccc1[N+](=O)[O-] (stereo not drawn)	0	0	39	0	0
N#Cc1ccc(C(=O)OCCCc2cc3ccccc3c(=O)o2)cc1	-	-	0	-	-
Cc1ccc(-n2c(C)cc(C(=O)CN3CCOCC3)c2C)cc1C	67	+	0	0	0
COc1cccc(C(=O)CN2CCN(S(=O)(=O)c3cccc([N+](=O)[O-])c3)CC2)c1	0	0	0	0	0
Cc1ccc(NC(=S)C2=C(O)c3sccc3N(C)S2(=O)=O)cc1	0	0	40.7	0	0
Cc1c(O)nc(SCC(=O)Nc2ccc3c4c(cccc24)CC3)n(-c2ccccc2)c1=O	0	0	0	0	0
O=C(CSc1nc(-c2ccc(F)cc2)nc2c1Cc1ccccc1O2)Nc1ccc(C(=O)O)cc1	0	0	0	62	0
COC(=O)CC1C(=O)NCCN1C(=O)Nc1ccc(Cl)cc1 (stereo not drawn)	0	0	0	0	0
Cc1ccc(Cn2c(=S)[nH]c3ccc(N4CCOCC4)cc3c2=O)o1	54	72	0	0	0
CCCCn1c(=O)nc2n(-c3ccccc3C)c3ccccc3cc-2c1=O	0	0	0	0	0
CC(C)(C)NC(=O)CCN(/N=C/c1ccc([N+](=O)[O-])o1)C1=NS(=O)(=O)c2ccccc21	0	82	0	0	0
Fc1ccc(NC(=S)Nc2ccc(Br)cc2)cc1	0	0	40.2	0	0
O=C(CSc1nc(-c2ccccc2)nc2c1Cc1ccccc1O2)Nc1ccc(C(=O)O)cc1	0	0	0	60	0
O=C1NC(=S)S/C1=C\c1ccc(SCc2ccccc2)o1	3.2	80.1	0	0	0
Cn1c(SCC(=O)Nc2ccccc2Oc2ccccc2)nnc1C1CC1	-	-	0	-	-
O=C(NC(Cc1ccccc1)C(=O)O)/C(=C/c1ccc(Cl)cc1)NC(=O)c1ccccc1 (stereo not drawn)	0	+	0	0	0
N#CC1=C2SCN(c3ccccc3)CN2C(=O)CC1c1c(Cl)cccc1Cl (stereo not drawn)	0	0	0	0	0
COc1ccc(C(CNC(=O)c2cc(S(=O)(=O)N3CCCC3)ccc2Cl)N2CCCC2)cc1 (stereo not drawn)	-	-	0	-	-
CCc1ccc(-c2nc(CSCC(=O)N3CCN(c4ccccn4)CC3)c(C)o2)cc1	0	0	39	0	0
CCOc1ccc(N2CSC3=C(C#N)C(c4ccco4)CC(=O)N3C2)cc1 (stereo not drawn)	86.8	92.4	0	0	0
CCSc1nnc(NC(=O)c2cc(-c3ccccc3O)n[nH]2)s1	0	0	0	0	3.8
O=C(CCC(=O)c1ccc(Cl)s1)Nc1ncccc1O	-	-	0	-	-
CCCOc1ccc(Cl)cc1/C=C1/C(=O)ON=C1C	0	0	0	-	-
O=C(O)c1ccccc1NS(=O)(=O)c1cccc(-n2sc3ccccc3c2=O)c1	59	47	0	-	-
O=C(O)c1cccc(-n2cccc2/C=C2/NC(=O)N(Cc3ccccc3F)C2=O)c1	30	94	0	0	0
CC(=O)c1ccc2c(c1)N(Cc1ccc3ccccc3c1)C(=O)C(C)S2 (stereo not drawn)	-	-	0	-	-

Bioassay records: PubChem BioAssay, several laboratories
